A selection: hits, their analogues and other compounds. The true share with any hit is near 3.7%.
V-ATPase pH – regulators of yeast V-ATPase proton transport; S. cerevisiae, pHLuorin cytosolic pH fluorescence; hit rate 0.37% among 350,000; response, % at 10 µM; in the data active = response mostly above about 7.3%, no sharp cut-off; inactive = mostly below about 5.4%; note: actives read high
TIM10 inh – TIM10 yeast growth inhibition | inhibition, % at 10 µM | hit rate 1.4% among 330,000 | S. cerevisiae TIM10 strain growth, BacTiter-Glo luminescence, 24 h;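 active = inhibition of 40% or more at the single tested concentration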;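 note: wild-type TIM10 isogenic control strain grown at permissive 25 °C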
tim23-1 inh – growth inhibitors of tim23-1 mutant yeast | S. cerevisiae tim23-1 growth, BacTiter-Glo luminescence, 24 h | inhibition, % at 20 µM | hit rate 1.3% among 330,000;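 active = growth inhibition of the mutant yeast at or above 50%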;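 note: temperature-sensitive mutant grown at 25 °C; plate controls were DMSO-treated mutant yeast for no effect and medium wells lacking yeast for full effect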
tim10-1 inh – growth inhibitors of tim10-1 mutant yeast. S. cerevisiae tim10-1 ts strain growth, BacTiter-Glo, 24 h. inhibition, % at 20 µM. hit rate 2.2% among 330,000;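 active = inhibition of at least 40%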;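 note: mutant grown at 25 °C; 0% = DMSO wells with yeast and 100% = wells holding no yeast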
PfHsp90 set2 – growth inhibition of yeast expressing Plasmodium Hsp90. hit rate 0.32% among 310,000. S. cerevisiae expressing PfHsp90, BacTiter-Glo ATP, 48 h; yeast lacking PDR1 and PDR3 efflux regulators. AID 504621. inhibition, % at 9.4 µM;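 active = every replicate shows inhibition above about 80%, whatever the replicate mean, limit read from the data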;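 note: 0% = DMSO neutral controls and 100% = 20 µM radicicol positive controls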
tim10-1 confirm – confirmation of tim10-1 mutant yeast growth inhibitors; shares compounds with tim10-1 inh; S. cerevisiae tim10-1 ts strain growth, BacTiter-Glo, 24 h; inhibition, % at 20 µM; hit rate 56% among 7,400;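 active = inhibition of yeast growth at or above a set limit in either of two repeat tests at 20 µM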;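 note: tim10-1 mutant grown at permissive 25 °C to find synthetic lethal compounds; 0% = DMSO yeast wells and 100% = medium wells without yeast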
* = called active by the depositor; / = no result given.

SMILES | V-ATPase pH | TIM10 inh | tim23-1 inh | tim10-1 inh | PfHsp90 set2 | tim10-1 confirm
N/C(=N\OC(=O)c1cccnc1)c1ccccc1Cl | -1 | 20 | 13 | 6 | 0 | /
Cc1ccc(NC2=CC(=O)CC(c3ccco3)C2)c(N)c1 (configuration not stated) | 2 | 11 | 5 | 9 | -12 | /
O=C(O)/C=C/C(=O)c1ccc2c(c1)CCc1ccccc1-2 | 1 | 27 | 48 | 58* | 96* | 54*
O=C(/C=C/c1cccc(Oc2ccccc2)c1)N1CCOCC1 | 2 | 5 | 5 | 43* | -2 | 12
COc1cc(NC(=O)CSc2nc(=O)n(CCN3CCOCC3)c3c2CCCC3)cc(OC)c1 | -1 | 10 | -8 | -15 | / | /
CCOC(=O)CN1C(=O)/C(=C/c2ccc(Cl)cc2)Oc2ccccc21 | 1 | -2 | -3 | 10 | -8 | /
CCOC(=O)C1(CCCc2ccccc2)CCN(Cc2nccn2CC)CC1 | / | 26 | 18 | 41* | 3 | 30
N#Cc1c(-c2cccs2)cc(-c2cccnc2)nc1N | -3 | 26 | 37 | 43* | -6 | 29
CC(=O)Nc1nc2ccccc2n1Cc1ccccc1Cl | 0 | 16 | 27 | 46* | -28 | 22
CN(C)CC(O)COC(c1ccc(Cl)cc1)c1ccc(Cl)cc1 (configuration not stated) | 1 | 13 | 18 | 21 | 9 | /
Cc1cc(/C=C(\C#N)C(=O)NC2CC2)c(C)[nH]1 | 0 | -2 | 2 | 2 | -2 | /
Cc1nn(Cc2cccc(C(=O)NC34CC5CC(CC(C5)C3)C4)c2)c(C)c1Br | 2 | 20 | 26 | 43* | 9 | 28
CCCC(=O)NC(c1ccc(N(C)C)cc1)c1ccc2cccnc2c1O (configuration not stated) | -1 | -92 | 42 | -26 | 1 | /
Cc1cc(C)c(COc2ccc(/C=N/n3c(C)n[nH]c3=S)cc2)c(C)c1 | 0 | 14 | 39 | 41* | -8 | 11
O=C(c1cccc(-n2cccc2)c1)N1CCN(S(=O)(=O)c2c(F)cccc2F)CC1 | -2 | 9 | 25 | 26 | 9 | /
C=CCOc1ccc(/C=C/C(=O)N2CCCN(S(=O)(=O)c3c(C)noc3C)CC2)cc1 | 6 | 16 | 32 | 29 | -20 | /
O=c1cc(CSc2ccc(Cl)cc2)nc(-c2ccccc2)[nH]1 | 1 | 26 | 18 | 15 | -17 | /
CCOC(=O)[C@@H](NC(=O)CC[C@H]1O[C@@H](n2cc(C)c(=O)[nH]c2=O)C[C@@H]1O)C(C)C | -1 | / | / | / | / | /
Cc1cc(C)n2c(SCc3ccccc3Cl)nnc2n1 | -2 | -2 | 31 | 43* | -9 | 17
COc1ccccc1C1CCN(C(=O)c2ccc(C(C)(C)C)cc2)CC1 | -1 | 27 | 42 | 41* | 20 | 33*
S=C(N/N=C/c1cccc2ccccc12)Nc1cccc(Cl)c1 | -2 | -2 | 27 | 43* | -2 | 37*
CCc1nc2ccc(C(=O)N3CCN(c4cccc(C(F)(F)F)c4)CC3)cc2nc1CC | 3 | 22 | 38 | 42* | 10 | 19
Cc1cc(Cl)ccc1Oc1ccccc1C(=O)CC#N | 3 | 14 | 46 | 52* | 8 | 38*
CC1CCN(S(=O)(=O)c2ccc3ccccc3c2)CC1 | -5 | -1 | 34 | 44* | -10 | 31*
CCn1c(=O)c(C(=O)Nn2c(C)nc3ccccc3c2=O)c(O)c2ccccc21 | -3 | -20 | 31 | 43* | / | -2
SMILES | V-ATPase pH | TIM10 inh | tim23-1 inh | tim10-1 inh | PfHsp90 set2 | tim10-1 confirm
CC1(C)Cc2c(cnn2-c2cccc(F)c2)C(NC(=O)CCc2cnccn2)C1 (configuration not stated) | 1 | 15 | 10 | 19 | -1 | /
COC(=O)c1cccc2c1-c1ccccc1/C2=N\NC(N)=O | 4 | 23 | 12 | 40* | -15 | 12
NC(=S)n1[nH]c(-c2ccc([N+](=O)[O-])cc2)c(N=Nc2cccc(Cl)c2)c1=O | 6 | 36 | 46 | 41* | -74 | 43*
Cc1nc(NCc2ccco2)c2c3c(sc2n1)CCC3 | -2 | -11 | 34 | 27 | -1 | /
Cc1ccccc1-c1nnn(Cc2cccc(S(=O)(=O)N3CCOCC3)c2)n1 | 1 | 13 | 29 | 20 | -8 | /
COc1ccccc1C(=O)Nc1nc2cc3c(cc2s1)OCCO3 | -2 | -10 | 34 | 43* | -31 | 18
COc1ccccc1NC(=S)N(C(C)C)C(C)c1ccccn1 (configuration not stated) | -1 | -13 | 21 | 28 | / | /
CCOc1ccccc1N1C(=O)CC(Sc2n[nH]c(-c3ccccc3)n2)C1=O (configuration not stated) | 6 | 32 | 13 | 53* | 19 | 53*
CCOC(=O)c1ccc(NC(=O)c2cccc3c2C(=O)N(CC2CCCO2)C3)cc1 (configuration not stated) | 1 | 18 | 36 | 47* | -41 | 43*
CCOc1cccc(/C=N/Nc2ccc(S(=O)(=O)N(CC)CC)cn2)c1O | 6 | 28 | 20 | 41* | -11 | 27
Cc1ccc2c(CN3CCN(S(=O)(=O)/C=C/c4ccccc4)CC3)cc(=O)oc2c1 | 1 | 36 | 47 | 40* | -16 | 36*
O=C(OCc1cn([C@H]2C[C@H](c3ccc(Cl)cc3)N(Cc3cccs3)C[C@@H]2O)nn1)c1ccccc1 | 1 | / | / | / | / | /
NC(=O)COc1ccc(=O)n(-c2ccccc2)n1 | -1 | 2 | 3 | -15 | 13 | /
O=C(CC1Nc2c3ccccc3nc(=S)n2C1=O)NC1CCCCC1 (configuration not stated) | / | -3 | 5 | 7 | / | /
CN(C)CCNC(=O)c1ccc2c(=O)n(Cc3ccc(Cl)cc3)c(=S)[nH]c2c1 | -4 | 26 | 26 | 45* | -4 | 30
CCOc1ccccc1N1CCN(C(=O)c2ccc(-c3ccc(OC(C)=O)cc3)cc2)CC1 | 0 | 16 | 38 | 41* | -21 | 23
COc1ccc(NC(=O)CCC(=O)N(Cc2ccc(OC)c(OC)c2)c2nccs2)c(OC)c1 | -4 | 21 | -6 | 11 | 7 | /
CC(C)(C)OC(=O)N1CCC(C(=O)Nc2cccc(C(=O)N3CCCCC3)c2)CC1 | 0 | / | / | / | -18 | /
COC(=O)c1[nH]c2cc(C)ccc2c1NC(=O)CN1CCCc2ccccc21 | -1 | 19 | 21 | 38 | 0 | /
CCCN(CCC)C(=O)c1cc(-c2ccc3c(c2)OCO3)nc2ccccc12 | -1 | 24 | 42 | 45* | -9 | 11
CCN(C[C@H]1N[C@@](CC)(C(=O)OC)[C@H]2C(=O)N(C)C(=O)[C@@H]12)S(=O)(=O)c1ccc(OC(F)(F)F)cc1 | 0 | 14 | 19 | 11 | -9 | /

Screening data as filed in PubChem BioAssay.
